Only some compounds are listed: those with a hit (about 4.7% of all), similar ones and a draw of the others.
ATXN2 expr inh: reduces ATXN2 reporter expression in HEK-293 cells; HEK-293 ATXN2-luciferase reporter, luminescence, 24 h; Potency, µM (top dose mostly 57 µM), usual class: inhibitors; hit rate 0.72% among 360,000; further: nearly all actives have a fitted effect of over 55% in size
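qHTS (up to 57 uM final) was run with 24 h compound exposure of reporter cells at 37 °C. Each well was multiplexed: SteadyGlo luminescence measured ATXN2-luciferase expression after a fluorogenic Gly-Phe-AFC viability readout (25 uM final).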
DRD3 agonist: activates the human D3 dopamine receptor. P35462. D3R DiscoveRx beta-arrestin cells, luminescence, 90 min. max activation, %. hit rate 0.58% among 410,000. AID 652048; in the data active means max activation above about 30%
Target sequence (P35462 whole entry, looked up): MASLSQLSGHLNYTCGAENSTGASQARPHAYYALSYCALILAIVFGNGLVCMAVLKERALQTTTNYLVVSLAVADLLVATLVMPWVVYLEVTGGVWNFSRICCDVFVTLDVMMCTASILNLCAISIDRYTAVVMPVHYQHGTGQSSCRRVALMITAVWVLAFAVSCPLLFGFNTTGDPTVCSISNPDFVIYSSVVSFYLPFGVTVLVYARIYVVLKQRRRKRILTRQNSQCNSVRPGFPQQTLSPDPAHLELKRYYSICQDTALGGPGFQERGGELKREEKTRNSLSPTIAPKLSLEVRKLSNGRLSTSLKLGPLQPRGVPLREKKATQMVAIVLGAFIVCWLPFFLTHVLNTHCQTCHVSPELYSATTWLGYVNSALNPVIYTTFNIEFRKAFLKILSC
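Agonist-mode cell screen: cells plated at 1500/well and incubated overnight at 37 °C, then exposed to library compounds for 90 min at 37 °C. Detection reagent was added for 30–60 min at room temperature, and luminescence was read.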
ATXN viability: cell viability loss in ATXN counter-screen. AID 651635. S2 cells (HEK-293 line with an ATXN2-luciferase reporter) viability, CellTiter-Fluor protease fluorescence, 24 h. hit rate 0.49% among 400,000. Potency, µM (top dose mostly 56.7 µM), most hits filed as cytotoxic; further: nearly all actives have a fitted effect of over 40% in size
D3 antag: D3 dopamine receptor (human) antagonism; D3R cells, DiscoveRx beta-arrestin luminescence, antagonist mode; active compounds read low; max response, negative = inhibition, %; hit rate 2.5% among 360,000; AID 652054; in the data active means max response below about -50%; inconclusive means no clear call, values can overlap the other calls
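Cells expressing the human receptor were seeded at 1500 cells/well, incubated overnight at 37 degrees C in 5% CO2, then exposed to library compounds with dopamine controls for 90 minutes at 37 degrees C before luminescent detection.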
TGFb SMAD3 inh: TGF-b pathway inhibition; HepG2 CAGA-GFP TGF-b/SMAD3 reporter, GFP fluorescence, 18 h; TGF-beta stimulated, 500 pg/mL final; Potency, µM (highest dose often 46.1 µM), actives largely listed as inhibitors; hit rate 1.2% among 410,000; further: nearly all actives have a fitted effect of over 65% in size
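Read-out: total well GFP (ex488/em500-530) summed from mean per-cell fluorescence. Cells: HEPG2 CAGA-GFP, 1% FBS DMEM, 18 h at 37 degrees C with 500 pg/mL final TGF-beta. Unstimulated wells served as the full-inhibition control; stimulated DMSO wells = 0%.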
HepG2 tox: kills HepG2 cells in TGF-b inhibitor counter-screen | AID 588856 | Potency, µM (doses to about 46.1 µM), actives largely listed as cytotoxic | hit rate 0.76% among 410,000 | HepG2 CAGA-GFP viability, ATP luminescence, 18 h
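CellTiter-Glo luminescence gave cytotoxicity after 18 hours at 37 degrees C. The cells were HepG2 CAGA-GFP in 1% FBS DMEM, stimulated with 500 pg/mL TGF-beta after compound addition. %Activity was normalised to no-cell wells (complete cell-killing) and DMSO (no toxicity), and curves were fitted and classified.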
A number is an active result; n = inactive; u = inconclusive; x = no result shown; ! = repeats disagree; [ ] = dose if it differs, or a comment. Unless noted, the call rests on the fitted dose curve; in most records, active means well fitted curve in the direction sought with a large enough effect; inconclusive means small, poorly fitted or top-dose-only effect, or another doubt; inactive means no such curve, though single readings can be large; an effect the other way counts as inactive or inconclusive.

SMILES	ATXN2 expr inh	DRD3 agonist	ATXN viability	D3 antag	TGFb SMAD3 inh	HepG2 tox
Cc1nn(Cc2cccc(F)c2)c(C)c1NC(=O)c1ccc(COc2ccccc2Cl)cc1	3.2µM	n	u	n	u	n
CCOC(=O)c1c(C)[nH]c(C)c1C=O	n	n	n	n	n	n
COc1ccc(-n2ncc(C(C)NS(=O)(=O)c3cc(F)ccc3C)c2C)cc1 (configuration not stated)	n	n	n	-58	n	n
Cc1ccc(NC(=O)C2CCN(c3ncnc4sc(C)c(C)c34)CC2)cc1S(=O)(=O)N(C)C	u	n	u	n	u	n
CCC(CC)C(=O)Nc1c(C(=O)N2CCN(c3ccccc3F)CC2)oc2ccccc12	x	n	x	x	n	n
COc1c2ccoc2c(OC[C@@H](OC(C)=O)C(C)(C)O)c2oc(=O)ccc12	n	48	n	n	n	n
CCCCN(C=O)c1c(CC)nc2ccc(C(=O)NCc3ccccc3OC)cn12	n	n	u	-51	n	n
CCOc1ccc(C=Nc2ccc(/C=C/c3ccnc4ccccc34)cc2)cc1OCC	x	x	x	x	n	n
Cc1cc2cc3c(=O)[nH]c(=O)cc-3n(CC(O)C(O)C(O)CO)c2cc1C (configuration not stated)	x	n	u	-97.3	n	n
N#C/C(=C(/O)c1ccc([N+](=O)[O-])o1)c1nc2ccccc2[nH]1	x	n	u	u	u	n
O=C(NCCc1ccc(Cl)cc1)c1ccc(Cn2c(=O)c3cccn3c3cccnc32)cc1	x	n	x	x	11.2µM	n
CN(C)CCCNC(=S)NCC(c1ccc(Cl)cc1Cl)c1c[nH]c2ccccc12 (configuration not stated)	25.1µM	n	u	n	u	n
O=C(Oc1cccc(C(=S)N2CCOCC2)c1)c1ccc([N+](=O)[O-])cc1[N+](=O)[O-]	n	n	n	-51	u	n
O=C(Cn1nnc(-c2ccccc2)n1)N/N=C/c1cc([N+](=O)[O-])ccc1O	u	n	u	-76	n	n
OC(COC1CCCCC1)CN1CCN(c2ccccc2)CC1 (configuration not stated)	n	n	u	-61	n	n
O=C(c1cccc(Cl)c1)N1CCN(CCCc2ccccc2)CC1	n	33	n	n	n	n
O=C(NC(=S)NCc1nc2ccccc2[nH]1)c1ccccc1F	n	n	n	-63	n	n
COc1ccc(NC(=O)c2coc3ccccc23)cc1OC	n	n	n	-67	n	n
O=C(CSc1nnc(CNC(=O)c2ccccc2)o1)NCCc1ccccc1	n	n	n	-68	u	n
COc1ccc(F)cc1-c1cc(NC=O)c2ncc(-c3cccc(C(=O)N(C)C)c3)n2c1	25.1µM	52.1	u	u	n	n
O=C(Cc1cccc2ccccc12)Nc1ccc(Br)cc1C(=O)O	x	n	x	n	n	14.1µM
COc1ccc2nc(NC(=O)CN3C(=O)NC4(CCCC4)C3=O)sc2c1	n	n	u	n	n	n
O=S(=O)(Cc1cc(Cl)nc(-c2ccccc2)n1)c1ccccc1	31.6µM	n	u	n	u	n
Cc1cc(C(=O)CCl)c(C)n1-c1cccc([N+](=O)[O-])c1	u	n	25µM	u	u	n
Nc1nc(=O)n(C2OC(CO)C(O)C2O)cc1F (configuration not stated)	u	n	u	-78	n	n
SMILES	ATXN2 expr inh	DRD3 agonist	ATXN viability	D3 antag	TGFb SMAD3 inh	HepG2 tox
Cc1cc(C(=O)CCl)c(C)n1CCc1ccccc1	n[11.3 µM]	n	u	n	u	7.94µM
Cc1cc(C(=O)N/N=C/c2cc(Cl)cc([N+](=O)[O-])c2O)c2ccccc2n1	u	n	n	-66	n	n
CC1(C)N=C(N)N=C(N)N1c1cccc(C#N)c1	n	n	n	n	n	2µM
O=C1c2ccccc2NC(c2ccccc2O)N1Cc1ccco1 (configuration not stated)	x	x	x	x	n	n
O=[N+]([O-])c1ccc(S(=O)(=O)NN=Cc2ccc(Cl)c(Cl)c2)cc1	n	n	n	-51.4	n	n
O=C1[C@H](Cc2ccccc2)NC/C=C\C[C@H](c2ccco2)N1Cc1ccccc1	x	x	x	x	n	n
Clc1ccc(CN2CC[C@H]3C=CCc4cccc(c43)C2)cc1	n	n	n	-84.3	n	n
O=C(NCCCN1CCCCC1)c1ccc2c(c1)sc1nc(-c3ccc(F)cc3)cn12	u	n	n	x	u	n
COCC(=O)Nc1cc(C(=O)N2CCc3sccc3C2)c2c(c1)nc(-c1ccncc1)n2C	x	x	n	x	x	x
CCOC(=O)N1CCN(S(=O)(=O)c2ccc3[nH]c(=O)oc3c2)CC1	n	34.0	n	n	n	n
Cc1ccc(S(=O)(=O)NCC(Nc2cccc(Cl)c2)c2ccccc2)cc1 (configuration not stated)	u	n	n	x	11µM	18µM
COc1ccccc1NC(=O)C1=C(C)Nc2nc(SCc3ccccc3F)nn2C1c1cccs1 (configuration not stated)	n	n	n	x	n	n
O=C(CSc1nccc(-c2cccs2)n1)Nc1ccc(F)c(Cl)c1	x	n	n	n	12.6µM	n
CC(=O)c1cccc(NC(=O)c2cc3nc(-c4ccc(Br)cc4)cc(C(F)(F)F)n3n2)c1	x	n	x	x	u	n
COC(=O)C(Cc1c[nH]c2ccccc12)NC(=O)CNC(C)=O (configuration not stated)	n	n	n	-53	n	n
COc1cc2ncnc(N3CCN(C(=O)Nc4ccc(Oc5ccccc5)cc4)CC3)c2cc1OC	x	x	x	x	10µM	n
Cc1ccc(Nc2c(-c3ccccn3)nc3cc(C)ccn23)cc1	3.5µM	n	u	-88	u	n
CC(=O)c1cccc(NS(=O)(=O)c2c(C)nc3sc(C)cn3c2=O)c1	x	n	x	x	n	n
CSc1ncc(C(=O)NCc2cccc(C)c2)c(-c2ccccc2)n1	n	n	n	x	n	n
COc1cc(Cl)ccc1OC1(C)CCN(Cc2ccccc2OC(F)F)C1 (configuration not stated)	n	n	n	u	u	n
COC(=O)C(Cc1c[nH]c2ccccc12)NC(=O)COc1ccc(Cl)cc1Cl (configuration not stated)	x	n	x	x	11µM	n
CC(=O)c1ccc(NC(=O)c2nc(-c3ccccc3)n(-c3ccc(C)cc3)n2)cc1	n	n	n	x	n	n
COc1ccccc1NC(=O)CSc1nnnn1-c1ccccc1OC	n	n	n	n	n	n
COc1ccc(Br)cc1CN(C)C(C)C(=O)Nc1cc([N+](=O)[O-])ccc1OC (configuration not stated)	n	n	n	n	n	n
O=C(Cc1c(F)cccc1Cl)NC1CCN(Cc2ccccc2)CC1	n	n	u	u	n	n
